Data taken from the supplement of paper PMC6555819.

Experiments:
Assay in all cases: PBM binding z-score (relative to random genomic background probes); higher = stronger binding; sequences stand for … in GC…GCGATTGACAGCGTAGAATGAAGG
[1] = system: FXR:RXRa (NR concentration 270 nM, RXRa partner concentration 90 nM)
How it was run: (§1)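 Each nuclear receptor dimer, without ligand, was incubated for 1 h on custom Agilent 4×180K protein-binding microarrays. Binding was detected with antibodies against each partner (one per run), and scanned fluorescence was regression-normalized. The binding z-scores are referenced to random human genomic background probes.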

[2] = system: LXRa:RXRa (NR concentration 270 nM, RXRa partner concentration 90 nM)
How it was run: as §1

[3] = system: LXRa homodimer (NR concentration 270 nM)
How it was run: as §1

[4] = system: LXRb:RXRa (NR concentration 270 nM, RXRa partner concentration 90 nM)
How it was run: as §1

[5] = system: LXRb homodimer (NR concentration 270 nM)
How it was run: as §1

[6] = system: PPARa:RXRa (NR concentration 270 nM, RXRa partner concentration 90 nM)
How it was run: as §1

[7] = system: PPARg:RXRa (NR concentration 180 nM, RXRa partner concentration 90 nM)
How it was run: as §1

[8] = system: PPARg:RXRa 270nM:90nM, anti-RXR (NR concentration 270 nM, RXRa partner concentration 90 nM)
How it was run: as §1

[9] = system: PPARg:RXRa 30nM:10nM, anti-RXR (NR concentration 30 nM, RXRa partner concentration 10 nM)
How it was run: as §1

[10] = system: PPARg:RXRa 90nM:30nM, anti-RXR (NR concentration 90 nM, RXRa partner concentration 30 nM)
How it was run: as §1

Sequence | PBM binding z-score [1] | PBM binding z-score [2] | PBM binding z-score [3] | PBM binding z-score [4] | PBM binding z-score [5] | PBM binding z-score [6] | PBM binding z-score [7] | PBM binding z-score [8] | PBM binding z-score [9] | PBM binding z-score [10]
TAGCCTAGGGCATGGGCCAGTATACCACGCGAAC | -0.362 | -0.149 | -0.378 | -0.666 | -1.19 | -0.188 | 0.658 | 0.665 | -0.115 | 0.0783
AGAATGAGGGTAAGATCAGGGAAACAGAATACAT | 0.539 | 0.166 | 0.147 | 0.566 | 0.276 | 0.918 | 0.981 | 0.698 | 0.455 | 0.409
ATCTCTAGGTAAAGATCGTTCAGTGAATGCAAAT | -0.176 | 1.87 | -0.123 | 0.339 | 0.387 | 0.218 | 0.287 | 0.923 | 0.249 | 0.749
CCGTCTGGGGCAAAGGTTACCATACTCAGTACGA | 1.5 | 1.57 | -0.23 | 2.15 | -0.982 | 4.92 | 10.4 | 8.97 | 9.6 | 10.6
ACTAGTTGGTCAGCTGATGTCACACACAATTCGG | 0.0768 | -0.317 | -0.115 | 0.235 | -0.112 | 0.0483 | 0.943 | 0.0634 | 0.0518 | 0.0179
TCATATAGGTCAACAGGTGAAAGTCCGTAAGTTA | 6.45 | 5.39 | 1.85 | 4.2 | 1.2 | 5.91 | 8.36 | 7.51 | 5.85 | 7.17
CCGACTGGGGCATAAGGTTGCCATAAGCCAGCCC | -0.333 | -0.188 | -0.75 | -0.498 | -1.17 | 0.636 | 0.999 | 1.81 | -0.189 | 1.12
CGTCCAAGGTCATAGGAGGTCAGAGAAGACAGAT | 8 | 7.71 | 5.01 | 6.38 | 0.877 | 6.27 | 6.35 | 6.19 | 2.71 | 5.09
ACTAGTTCGTCAGCTGAGGTCACACACAATTCGG | 3.55 | 3.53 | 2.68 | 4.09 | 0.796 | 4.03 | 1.75 | 2.28 | 0.594 | 1.5
ATCTGTAGGTAAAGATAGTTCAGTGAATGCAAAT | 0.274 | 4.33 | 0.422 | 0.986 | 0.477 | 0.733 | 0.782 | 0.571 | 0.256 | 0.391
AGAATGAGGTTGAGATCAGGGAAACAGAATACAT | 0.277 | 0.207 | -0.104 | 0.224 | -0.585 | 0.66 | 0.524 | 0.227 | 0.329 | 0.246
TAGCCTAGGTCATTGGGCCAGTATGGTACGCATC | 4.05 | 3.25 | 0.37 | 2.07 | 0.231 | 3.63 | 3.54 | 3.7 | 0.478 | 2.47
ATCTCTAGGTCACCAAGTTCAGTGAATGCCGAAC | 4.67 | 5.17 | 4.93 | 3.52 | 2.23 | 4.74 | 7.04 | 6.1 | 3.59 | 5.18
CCTACTGGGCCAAGGTCATCGATCAGTCAAAGCA | 3.48 | 3.15 | 0.707 | 2.74 | -0.415 | 4.23 | 4.52 | 4.7 | 2 | 4.15
CCTCCAAGGTCAAGGTCAGTGAAAGAGACTCGAA | 7.8 | 5.56 | 1.22 | 4.56 | 0.877 | 5.99 | 6.15 | 6.06 | 2.76 | 4.75
GCTCAGAGGACAAGGTCAGAGCTTTGTCCGTAGA | 1.98 | 1.73 | -0.421 | 1.27 | -0.977 | 2.37 | 0.282 | 0.936 | -0.588 | 0.0916
ACTGGCAGGCCAAGGGTCACTCAAGATTAGTCCG | 2.36 | 2.55 | -0.0676 | 2.36 | -0.732 | 3.88 | 5.21 | 5.21 | 3.1 | 5.1
TCTTATAGGTAAACAGGTGAAAGTCCGTAAGTTA | 1.1 | 1.01 | 0.0286 | 0.875 | 0.307 | 2.34 | 2.7 | 3.52 | 4.06 | 3.86
CGTCCAAGGTCATAGGAGGTCAGTGAAGACAGAT | 7.58 | 7.44 | 4.4 | 5.99 | 1.01 | 5.84 | 5.77 | 5.68 | 2.12 | 4.17

Sequence | PBM binding z-score [1] | PBM binding z-score [2] | PBM binding z-score [3] | PBM binding z-score [4] | PBM binding z-score [5] | PBM binding z-score [6] | PBM binding z-score [7] | PBM binding z-score [8] | PBM binding z-score [9] | PBM binding z-score [10]
TAGCCTGGGTCATTCAGGGGCCAGTATAGAAAGC | 3.88 | 2.28 | -0.548 | 2.04 | 0.00492 | 3.65 | 2.29 | 2.38 | 0.19 | 1.47
ACTATTAGGTGAGACGAGGGCAACCGATAGGTTG | 1.3 | 0.503 | 0.00247 | 0.202 | -0.293 | 1.5 | 1.44 | 1.19 | 0.65 | 0.864
ATCGAAAGGTCGTGAGGTTAGTATACAGAAAGGC | 5.61 | 4.18 | 0.638 | 3.63 | 0.777 | 5.04 | 3.95 | 4.19 | 1.92 | 3.08
GCGACTGGGGCAAAGCAGGTTAGCATAAGGTTGG | 0.494 | -0.573 | -0.598 | -0.43 | -1.24 | 0.977 | 1.14 | 0.948 | -0.509 | 0.412
TTACCAAGGAGAAGGTCGTTGATCCCTCTGTAGA | 1.21 | 1.19 | -0.0479 | 0.995 | -0.829 | 1.18 | 0.529 | 2.23 | 1.24 | 1.77
CGTCAAAGTTCAACTTAGGTAACGTAAAGCACGC | 7.46 | 6.58 | 4.88 | 4.63 | 2.58 | 5.35 | 5.28 | 5.78 | 2.4 | 4.66
GCAGACAGGTGAAAAGCAGGTAACTCAGGGTGGC | -0.224 | -0.0671 | -0.495 | -0.319 | -0.696 | 0.507 | 0.376 | 0.014 | -0.488 | -0.253
ACTAGCAGGCCAAATTTGGGTCACTCAAACAAAG | 0.491 | 0.315 | -0.377 | 0.947 | -0.562 | 2.99 | 1.62 | 1.84 | 0.0732 | 1.04
TCATATAGGTAAACAGATGAAAGTCCGTAAGTTA | 1.23 | 0.739 | 0.342 | 0.86 | -0.0548 | 1.14 | 1.36 | 2.08 | 3.81 | 3.18
CCTAGTTGATCAAGGTCACACACGCTATAGGTAC | 4.38 | 4.15 | 2.75 | 4.06 | 1.42 | 4.36 | 2.96 | 3.19 | 1.28 | 2.24
ATCTCTAGGTAGCAAGTTCAGTGAAAGAGAGGAC | 0.337 | 0.333 | 0.238 | 0.0819 | 0.153 | 0.475 | 0.327 | 0.887 | 0.0265 | 0.756
GGAACGAGGGCATTCGTGTTGATAGCATGGCGAT | 0.778 | 0.372 | -0.449 | 0.152 | -0.674 | 1.39 | 0.763 | 0.768 | -0.395 | 0.413
CCTTACGGGTAACTGACAGGTTATAGCATTTGGA | 0.183 | 0.937 | 9.84e-05 | 0.454 | -0.428 | 0.56 | 0.319 | 0.0456 | -0.0329 | -0.0443
GCGACTGGGGCATCAGCAGGTTTCCATAACTTAA | -0.587 | -0.452 | -0.461 | 0.112 | -0.629 | 0.353 | 0.32 | 0.386 | -0.554 | -0.228
CAAACTAGGTCAAGACGTCAAAGTCCGCTTCCCG | 3.84 | 2.6 | 0.426 | 1.79 | 0.329 | 4.81 | 7.43 | 6.72 | 4.47 | 6.25
ATACCAAGGTGATCGTGAGGTCGTGGATACTAAC | 1.71 | 1.27 | 0.515 | 1.39 | -0.127 | 2.17 | 0.846 | 0.784 | -0.103 | 0.493
CCGACTGGGCCAAGGTCATTGATCAGTCAAAGCA | 2.94 | 2.76 | 0.884 | 2.65 | -1.02 | 3.83 | 2.29 | 3 | 0.61 | 2.11
ACTAGCAGGCCAAGTTTGGGTCACACAAACAAAG | 0.341 | 0.408 | -0.252 | 1.17 | -0.354 | 1.85 | 0.563 | 0.793 | -0.154 | 0.0156
TTACCAAGGTGAAAGGTCGTTGGTGCACGCCTTG | 4.28 | 3.47 | 0.325 | 2.87 | -0.67 | 5.54 | 8.98 | 8.05 | 6.8 | 8.19
